Unmarked numbers belong to inactive results. Results filed as inconclusive are left out. A call without a number means that no potency is given here. Activity calls are given as the source filed them. Unless noted, the call rests on the fitted dose curve; in most records, active means well fitted curve in the direction sought with a large enough effect; inconclusive means small, poorly fitted or top-dose-only effect, or another doubt; inactive means no such curve, though single readings can be large; an effect the other way counts as inactive or inconclusive.
How the values were obtained:
[1] = molecular target: Cytochrome P450 1A2 (Homo sapiens) (UniProt P05177); assay: p450-cyp1a2 (AID 410; calls by dose curve; further: potency means the concentration at half of the fitted maximal effect)
Sequence of Cytochrome P450 1A2 (Homo sapiens) (P05177 whole entry, looked up): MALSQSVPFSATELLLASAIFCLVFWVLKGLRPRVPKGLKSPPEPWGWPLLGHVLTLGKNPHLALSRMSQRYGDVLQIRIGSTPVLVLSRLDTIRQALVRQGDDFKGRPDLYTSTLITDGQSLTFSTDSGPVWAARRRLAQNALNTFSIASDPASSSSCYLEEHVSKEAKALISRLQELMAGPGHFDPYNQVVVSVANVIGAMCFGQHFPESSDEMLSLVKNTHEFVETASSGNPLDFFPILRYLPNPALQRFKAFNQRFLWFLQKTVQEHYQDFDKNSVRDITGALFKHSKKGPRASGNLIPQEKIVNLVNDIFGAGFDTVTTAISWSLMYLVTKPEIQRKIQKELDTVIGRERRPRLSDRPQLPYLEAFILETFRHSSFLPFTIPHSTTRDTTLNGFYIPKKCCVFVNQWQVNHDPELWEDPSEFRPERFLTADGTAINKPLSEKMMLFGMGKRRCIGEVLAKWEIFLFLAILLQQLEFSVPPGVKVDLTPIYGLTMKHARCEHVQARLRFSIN
Method in brief: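 O-Demethylation of luciferin 6' methyl ether by human CYP1A2 is monitored as luciferase luminescence. Substrate sits at Km (100uM); enzyme is 20nM. Values are scaled to 57 uM furafylline as maximal inhibition.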

[2] = molecular target: 3',5'-cyclic-AMP phosphodiesterase 4B (Homo sapiens) (UniProt Q07343); assay: qHTS Assay for Inhibitors of PDE-IV (AID 607; active means well fitted activation curve with a large enough effect in the main read-out, with a control signal flat, not every such curve was filed as active)
Sequence of 3',5'-cyclic-AMP phosphodiesterase 4B (Homo sapiens) (Q07343 whole entry, looked up): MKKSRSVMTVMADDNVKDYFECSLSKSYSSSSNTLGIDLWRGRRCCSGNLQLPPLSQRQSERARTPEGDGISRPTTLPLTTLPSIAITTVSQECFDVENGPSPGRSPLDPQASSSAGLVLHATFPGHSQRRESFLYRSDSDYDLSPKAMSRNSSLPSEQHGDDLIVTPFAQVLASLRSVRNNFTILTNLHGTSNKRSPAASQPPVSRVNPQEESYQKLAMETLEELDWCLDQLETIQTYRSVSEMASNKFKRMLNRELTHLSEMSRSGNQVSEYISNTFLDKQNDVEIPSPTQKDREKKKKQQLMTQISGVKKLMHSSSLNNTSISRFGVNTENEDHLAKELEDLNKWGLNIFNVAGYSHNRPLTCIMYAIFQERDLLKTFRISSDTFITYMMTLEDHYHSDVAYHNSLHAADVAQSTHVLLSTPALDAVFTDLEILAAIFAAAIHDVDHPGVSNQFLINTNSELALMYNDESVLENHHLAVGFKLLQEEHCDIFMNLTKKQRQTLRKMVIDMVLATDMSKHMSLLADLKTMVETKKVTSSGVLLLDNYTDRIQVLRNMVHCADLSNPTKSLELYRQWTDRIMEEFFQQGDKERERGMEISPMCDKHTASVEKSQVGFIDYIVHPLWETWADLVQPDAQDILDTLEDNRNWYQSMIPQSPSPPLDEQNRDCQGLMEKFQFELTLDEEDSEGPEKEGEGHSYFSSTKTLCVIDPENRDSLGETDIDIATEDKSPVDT
Method in brief: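 HEK293 ACTOne cells with CNG channel (1000/well), endogenous PDE4; membrane potential dye, compounds up to 22.9 uM final. Fluorescence Ex 535/Em 590; RO 20-1724 (100 uM final) as reference.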

[3] = molecular target: Cytochrome P450 2C9 (Homo sapiens) (UniProt P11712); assay: qHTS Assay for Inhibitors and Substrates of Cytochrome P450 2C9 (AID 883); further: potency means the concentration at half of the fitted maximal effect; nearly all actives have a fitted effect of over 60% in size
Sequence of Cytochrome P450 2C9 (Homo sapiens) (P11712 whole entry, looked up): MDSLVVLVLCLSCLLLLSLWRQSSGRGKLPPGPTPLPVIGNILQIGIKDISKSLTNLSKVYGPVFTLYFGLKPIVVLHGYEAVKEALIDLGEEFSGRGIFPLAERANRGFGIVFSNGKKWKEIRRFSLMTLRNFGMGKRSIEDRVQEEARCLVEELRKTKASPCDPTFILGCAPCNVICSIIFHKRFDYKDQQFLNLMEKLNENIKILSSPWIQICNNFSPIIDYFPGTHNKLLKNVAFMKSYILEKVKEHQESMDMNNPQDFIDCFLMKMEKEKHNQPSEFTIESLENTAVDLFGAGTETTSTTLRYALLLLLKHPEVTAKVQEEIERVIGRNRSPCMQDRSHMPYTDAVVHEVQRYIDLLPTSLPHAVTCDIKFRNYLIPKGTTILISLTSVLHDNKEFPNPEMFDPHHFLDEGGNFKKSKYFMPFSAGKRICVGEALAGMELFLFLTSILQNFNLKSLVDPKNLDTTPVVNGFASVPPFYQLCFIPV
Method in brief: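 Human CYP2C9 (10nM) with Luciferin-H at 100uM (its KM) in 25mM KPO4; compound preincubated 10 min at 37C, then NADPH regeneration for 60 min at 37C. Luciferin read by luminescence after detection reagent; normalized to 57uM sulphaphenazole as full inhibition.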

[4] = molecular target: Cytochrome P450 3A4 (Homo sapiens) (UniProt P08684); assay: qHTS Assay for Inhibitors and Substrates of Cytochrome P450 3A4 (AID 884); further: potency means the concentration at half of the fitted maximal effect; nearly all actives have a fitted effect of over 50% in size
Sequence of Cytochrome P450 3A4 (Homo sapiens) (P08684 whole entry, looked up): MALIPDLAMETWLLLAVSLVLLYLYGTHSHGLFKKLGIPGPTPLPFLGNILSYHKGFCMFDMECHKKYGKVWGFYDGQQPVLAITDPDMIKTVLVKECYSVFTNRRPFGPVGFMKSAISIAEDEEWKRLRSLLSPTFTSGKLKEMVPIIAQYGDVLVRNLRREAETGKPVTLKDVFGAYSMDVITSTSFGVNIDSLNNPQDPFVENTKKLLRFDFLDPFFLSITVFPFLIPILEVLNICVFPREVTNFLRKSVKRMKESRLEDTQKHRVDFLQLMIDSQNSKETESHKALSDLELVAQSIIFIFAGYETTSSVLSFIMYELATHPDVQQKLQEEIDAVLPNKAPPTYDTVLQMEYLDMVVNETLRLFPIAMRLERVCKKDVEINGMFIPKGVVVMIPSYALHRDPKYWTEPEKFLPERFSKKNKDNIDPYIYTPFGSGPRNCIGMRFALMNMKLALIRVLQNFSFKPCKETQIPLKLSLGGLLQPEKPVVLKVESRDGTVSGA
Method in brief: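 Luminescent readout of luciferin produced by CYP3A4 (20 nM) dealkylation of Luciferin-PPXE, 25 uM (its KM). NADPH-driven reaction ran 60 min at RT after 10 min compound preincubation; data scaled to 57 uM ketoconazole as 100% inhibition.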

[5] = molecular target: Cytochrome P450 3A4 (Homo sapiens) (UniProt P08684); assay: qHTS Assay for Activators of Cytochrome P450 3A4 (AID 885); further: nearly all actives have a fitted effect of over 65% in size
Method in brief: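 Human CYP3A4 dealkylates Luciferin-PPXE to luciferin, which luciferase detection converts to light. Substrate was at its KM (25uM), buffer 200mM KPO4, reaction 60 min at RT.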

[6] = molecular target: Cytochrome P450 2C19 (Homo sapiens) (UniProt P33261); assay: qHTS Assay for Inhibitors and Substrates of Cytochrome P450 2C19 (AID 899); further: potency means the concentration at half of the fitted maximal effect; nearly all actives have a fitted effect of over 60% in size
Sequence of Cytochrome P450 2C19 (Homo sapiens) (P33261 whole entry, looked up): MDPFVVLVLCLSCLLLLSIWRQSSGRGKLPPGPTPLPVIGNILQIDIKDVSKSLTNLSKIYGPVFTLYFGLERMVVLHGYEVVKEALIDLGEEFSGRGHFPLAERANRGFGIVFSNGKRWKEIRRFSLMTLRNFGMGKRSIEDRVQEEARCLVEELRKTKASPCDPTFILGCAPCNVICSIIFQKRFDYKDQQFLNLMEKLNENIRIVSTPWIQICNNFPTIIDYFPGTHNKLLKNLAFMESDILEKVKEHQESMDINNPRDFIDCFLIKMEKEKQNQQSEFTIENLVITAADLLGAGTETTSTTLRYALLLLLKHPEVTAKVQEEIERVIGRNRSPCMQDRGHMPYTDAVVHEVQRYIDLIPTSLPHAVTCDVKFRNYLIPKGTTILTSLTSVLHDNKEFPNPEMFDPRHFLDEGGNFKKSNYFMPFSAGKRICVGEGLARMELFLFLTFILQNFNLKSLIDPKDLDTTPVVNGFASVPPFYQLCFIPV
Method in brief: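 5 nM human CYP2C19 with 10uM Luciferin-H EGE (at KM) in 50mM KPO4, compound preincubated 10 min at 37C, then NADPH regeneration for 60 min at 37C. Luciferin read by luminescence after detection reagent; normalized to 57uM ketoconazole as full inhibition.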

[7] = molecular target: Mitogen-activated protein kinase 10 (Mus musculus) (UniProt Q61831); assay: JNK3 AlphaScreen Assay (AID 530; active means well fitted curve in either direction with a large enough effect, not every such curve was filed as active;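 further: kinase came from lysate of stimulated human HepG2 cells; signal reports phosphorylation of biotinylated GST-cJun 1-79 at Ser73 with 10 µM ATP; series mostly up to about 57 µM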)
Method in brief: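 Activity was read by AlphaScreen after JNK3-containing HepG2 lysate (cytokine pre-activated) phosphorylated biotinylated GST-cJun with 10 uM ATP at room temperature. Phospho-Ser73 cJun antibody with Protein-A acceptor beads provided detection.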

SMILES	Potency [1]	Potency [2]	Potency [3]	Potency [4]	Potency [5]	Potency [6]	Potency [7]
COC(=O)[C@H](C)[C@H]1C[C@]1(C)[C@H](NC(=O)OCc1ccccc1)c1ccccc1	15800 nM (active)	inactive	2000 nM (active)	7940 nM (active)	inactive	251 nM (active)	
COC(=O)c1ccc(C(NC(=O)c2ccccc2)[C@]2(C)C[C@H]2C2CCCCC2)cc1 (stereo not given in full)	inactive				inactive	2510 nM (active)	inactive
